The list is not random: actives were taken first. Their share in the collection is about 8%.
Marburg entry inh = inhibitors of Marburg virus binding or cell entry | AID 540276 | Potency, µM (top dose mostly 37.8 µM), for the others: top-dose activity change, negative = inhibition, actives largely listed as inhibitors | 300,000 compounds, 1.8% hits | Marburg virus pseudotyped entry inhibition, cell reporter; calls by dose curve; tested in HEK293 cells; also: potency is read from the fitted curve at half-maximal effect; % is scaled to controls: 0 for no effect and ±100 for the full control effect
HCV inhibitor = blocks hepatitis C virus; AID 651820; Huh7.5.1 HCVcc-Cre infection, luciferase reporter, 44 h; Potency, µM (highest dose often 41.8 µM), for inactives: top-dose activity change, negative = inhibition, usual class: inhibitors; 340,000 compounds, 3.4% hits; active = well fitted inhibition curve with a large enough effect; inconclusive = small, poorly fitted or top-dose-only effect, or another doubt; inactive = no such curve, though single readings can be large or run the other way; also: potency is read from the fitted curve at half-maximal effect; % is scaled to controls: 0 for no effect and ±100 for the full control effect
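A cell-based infection assay in which seeded cells (1,000 per well) receive test compound after 4 h, are inoculated with HCVcc-Cre at approximately 0.5 moi, and are incubated 44 h before luminescence detection.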
SARS PLP yeast = blocks SARS-CoV papain-like protease in a yeast assay; S. cerevisiae expressing SARS-CoV PLpro, growth rescue; Potency, µM (highest dose often 32.9 µM), for inactives: top-dose activity, positive = growth rescue, usual class: activators; 330,000 compounds, 0.19% hits; AID 485353; calls by dose curve; also: potency is read from the fitted curve at half-maximal effect; 0% is about no effect; nearly all actives have a fitted effect of over 55% in size
HCMV antiviral = inhibitors of human cytomegalovirus; HFF cells, HCMV-luciferase reporter, 72 h; hits give low values; activity change, negative = inhibition, % at 57.5 µM; 410,000 compounds, 4.5% hits; AID 1259415; in the data active = activity change below about -60%; inconclusive = no clear call, values can overlap the other calls; inactive = above about -39%; also: % is scaled to controls: 0 for no effect and ±100 for the full control effect
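Luciferase read-out from HCMV-luciferase-infected HFFs (MOI 1 PFU/cell) 72 h post infection at 37C; compounds added after 16 h cell attachment; activity normalized between buffer-only basal and Salinomycin (10uM) inhibitor controls.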
Lassa entry inh = inhibitors of Lassa virus binding or cell entry; Lassa virus pseudotype entry inhibition, cell reporter; Potency, µM (top dose mostly 37.9 µM), for the others: top-dose activity change, negative = inhibition, most hits filed as inhibitors; 300,000 compounds, 1.2% hits; calls by dose curve; tested in HEK293 cells; also: potency is read from the fitted curve at half-maximal effect; % is scaled to controls: 0 for no effect and ±100 for the full control effect; nearly all actives have a fitted effect of over 50% in size
FMDV antiviral = foot and mouth disease virus antiviral activity | FMDV antiviral cell-based qHTS | Potency, µM (series often up to 57.9 µM), for inactives: top-dose activity change, negative = inhibition, most hits filed as inhibitors | 410,000 compounds, 1.2% hits; calls by dose curve; tested in HEK293T cells; also: read-out not given here; potency is read from the fitted curve at half-maximal effect; % is scaled to controls: 0 for no effect and ±100 for the full control effect; nearly all actives have a fitted effect of over 45% in size
Numbers without * were called inactive; ? = inconclusive; / = no result given; ! = not active in a repeat; [ ] = another dose, or the depositor's remark.

SMILES | Marburg entry inh | HCV inhibitor | SARS PLP yeast | HCMV antiviral | Lassa entry inh | FMDV antiviral
CCCN1C(=O)c2[nH]nc(-c3ccccc3)c2C1c1ccc(F)cc1 (centres undefined) | / | / | / | 38 | / | /
CCN(CC)CCNCc1cc(Cl)c(OCC(=O)Nc2ccccc2)c(OC)c1 | / | ? | 0% | 27 | / | -1%
CC#C[C@]1(O)CC[C@H]2C3CCC4=CC(=O)CCC4=C3[C@@H](c3ccc(N(C)C)cc3)C[C@@]21C (some centres undefined) | 10µM* | / | / | / | / | /
CNc1ccc(Br)cc(C(=O)/C=C/c2cccc(OC)c2)c1=O | ? | 11µM* | -10% | -85* | ? | ?
CCOC(=O)c1cccn1C1C(=O)N(Cc2ccc(C(F)(F)F)cc2)c2ccccc21 (centres undefined) | / | / | / | -5 | / | /
COc1ccccc1NS(=O)(=O)c1ccc(C(=O)NCCCN2CCOCC2)cc1 | 6%[46.1 µM] | 49% | -1% | -7 | -3% | -20%
COc1ccc(CNC(=O)c2sc(=O)n(Cc3ccc(-c4ccccc4)cc3)c2C)cc1OC | / | / | / | ? | / | 16µM*
Cn1ncc([N+](=O)[O-])c1C(=O)Nc1ccn(Cc2ccccc2F)n1 | 3% | / | -2% | -62* | -13%[14.3 µM] | -19%
CN1CCCC1CCNS(=O)(=O)c1ccc(Br)cc1 (centres undefined) | ? | 10µM* | 20% | -16 | -10% | -18%
O=C(Nc1ccc(Oc2ccccc2)cc1)C1CCCN(c2ncccn2)C1 (centres undefined) | 5% | 21% | 1% | -72* | -10% | -5%
COc1cccc(NC(=O)COC(=O)c2c3c(nc4ccccc24)CCC(C)C3)c1 (centres undefined) | 7.3µM* | 2µM* | -21% | -25 | 18µM* | 32µM*
CCN1CCN(c2ccc(S(=O)(=O)N3CCCCC3)cc2NC(=O)c2ccc([N+](=O)[O-])s2)CC1 | ? | 35µM* | -3% | -26 | ? | -28%
Cc1cccc(-c2n[nH]c(=S)n2Cc2ccccc2)c1 | ? | 1% | 8.9µM* | 19 | ? | 3%
O=C(Nc1nccs1)C1(S(=O)(=O)c2ccc(Cl)cc2)CC1 | -3% | -12% | 5% | 14 | 2% | -9%
O=C(CCl)Nc1c[nH]c(=O)[nH]c1=O | ? | ? | -2% | -64* | ? | ?
COc1cc(C2CC(=O)c3c([nH]c(C(=O)OC4CCCCC4)c3C)C2)cc(OC)c1OC (centres undefined) | / | / | / | -39 | 6.3µM* | 11µM*
CCOC(=O)C1(CC2CCCCO2)CCN(C(=O)Nc2ccccc2CC)CC1 (centres undefined) | / | 9% | -1% | -65* | / | -18%
CCNc1c2c(oc(=O)c1N)CCCC2 | 5% | / | / | / | / | /
CCn1cc(/C=C/C(=O)Nc2ccn(Cc3c(F)c(F)cc(F)c3F)n2)cn1 | ? | ? | -13% | -70* | 5% | -9%
CC/C(Cc1ccccc1)=N/NC(=O)CNC(=O)c1ccc(Cl)cc1Cl | -5%[46.1 µM] | -4% | -8% | 22 | -13%[46.1 µM] | -24%
CCS(=O)(=O)N1CC(=O)N(c2ccc(Cl)cc2)C(C)(C(=O)NC2CCCCC2)C1 (centres undefined) | / | / | / | 0 | 21%[46.1 µM] | -17%
CN(C)c1ccc(/C=C2/C(=N\O)C3CCN2CC3)cc1 | 5%[46.1 µM] | -14% | -1% | -98* | 5%[46.1 µM] | 9%
CC1CC1C(=O)OCC(=O)Nc1cccc(Br)c1 (centres undefined) | -2%[46.1 µM] | -4% | 1% | -16 | 1% | 17%
CCCN(C(=O)COc1cc(=O)n(CC)c2ccccc12)c1ccc(C(C)C)cc1 | -18%[46.1 µM] | / | / | -102* | -24%[46.1 µM] | ?
COC(=O)c1ccccc1NC(=O)N1CCN(c2ccc(F)cc2)CC1 | / | -28% | 0% | -63* | / | -23%
SMILES | Marburg entry inh | HCV inhibitor | SARS PLP yeast | HCMV antiviral | Lassa entry inh | FMDV antiviral
C=CCN1C(=O)[C@]2(O[C@H](C)CC3=CCCC32)c2c(Br)cccc21 (some centres undefined) | 2%[14.2 µM] | / | / | / | ? | /
O=S(=O)(c1ccccc1)c1cnn(-c2ccccc2)c1-c1ccc(F)cc1 | ? | ? | -6% | -61* | -14% | ?
O=C(NCc1ccccc1)c1cccn1-c1nnc(N2CCCCC2)s1 | / | / | / | ? | -10%[46.1 µM] | 28%
Cc1ccc(S(=O)(=O)NC(CC(N)=O)C(=O)O)cc1 (centres undefined) | ? | 1% | -1% | -39 | ? | 0%
CN(C)CCNC(=O)c1cc2c(s1)-c1ccccc1OC2 | / | 25µM* | -3% | 105 | / | 41%
Clc1nnc(NC2CCCCC2)c(Cl)c1Cl | / | / | / | 39 | / | -24%
Cc1cccc(NC(=S)N=Nc2c(O)n(C)c3ccc(S(=O)(=O)N4CCOCC4)cc23)c1 | ? | 1.6µM*! | -2% | 48 | ? | -16%
NC(=O)C1CCN(c2ccc(C(F)(F)F)cn2)CC1 | 1%[46.1 µM] | 14% | 3% | 20 | / | 23%
CCN(CC)S(=O)(=O)c1ccc2oc(SCC(=O)Nc3cc(C)on3)nc2c1 | ? | 6.3µM* | 11% | ? | ? | -3%
Cc1ccc(S(=O)(=O)N2CCC(=O)N(C(COCc3ccc(C(F)(F)F)cc3)C(C)C)CC2)cc1 (centres undefined) | ? | 0%[8.37 µM] | -17% | / | 13µM* | ?
CCn1cc2nc(SCC(=O)Nc3cc(OC)ccc3OC)n(Cc3ccc(Cl)cc3)c(=O)c2n1 | 13µM* | / | / | 3 | -2%[46.1 µM] | -5%
CCCN(CC(=O)Nc1ccccc1C)C(=O)C1CCN(S(=O)(=O)c2ccc3c(c2)OCCO3)CC1 | / | -5% | / | 63 | / | -5%
Cc1cc(/C=C\c2nc(O)c([N+](=O)[O-])c(=O)[nH]2)c(C)n1-c1ccccc1 | 9%[46.1 µM] | -1% | 0% | -14 | 0% | 2%
O=C(COc1ccccc1)NCc1ccccc1 | 1% | 15% | -4% | ? | 15% | /
C[C@H](NC(=O)c1cccc2ccccc12)C(O)c1nc2ccccc2[nH]1 (some centres undefined) | / | / | / | -9 | / | /
COc1ccc(S(=O)(=O)N(CC(=O)Nc2ccc(S(=O)(=O)N3CCOCC3)cc2)c2ccccc2)cc1 | ? | 5.6µM* | 19% | -85* | ? | -24%
Clc1ccc(-c2c[n+](Cc3ccc(Br)cc3)c3n2CCCCC3)cc1 | ? | 12% | 2% | -68* | -18%[46.1 µM] | 6%
Cc1ccc(S(=O)(=O)N2[C@@H](Cc3ccccc3)CO[C@H]2CC(=O)c2ccccc2)cc1 | / | / | / | -69* | / | -1%
Cc1cccn2c(=O)c3cc(C(N)=S)c(=N)n(CCCN4CCOCC4)c3nc12 | / | ? | 0% | -64* | / | ?
O=C(NCCN1C(=O)S/C(=C\c2ccc(Cl)cc2)C1=O)c1ccc(F)c(S(=O)(=O)N2CCOCC2)c1 | 7% | ? | 2% | 14 | 4% | 8%
CCCSc1ncc(Cl)c(C(=O)N(Cc2ccc(N(C)C)cc2)C2CCS(=O)(=O)C2)n1 (centres undefined) | 4%[46.1 µM] | / | / | ? | -27%[46.1 µM] | -9%
Cn1c(CNc2cccc(Cl)c2)nnc1SCC(=O)OC1CCCCC1 | -5% | 3% | 3% | -80* | 10% | -25%
O=C(CC1C[C@H](C(=O)N2CCCCC2)[C@@]2(CCc3ccccc3)c3[nH]c4ccccc4c3CCN2C1=O)NCc1ccco1 (some centres undefined) | / | 4% | -2% | -19 | / | -6%

Screening results as filed in PubChem.
